Experimental data published in PubChem BioAssay (NCATS).
Inconclusive results are not listed. Entries that show only a call come without a potency. Active and inactive are the calls of the source. The call rests on the fitted dose curve; in most records, active means well fitted inhibition curve with a large enough effect; inconclusive means small, poorly fitted or top-dose-only effect; inactive means flat fitted curve, though single readings scatter.

assay: P-glycoprotein substrates identified in KB-8-5-11 adenocarcinoma cell line, qHTS therapeutic library screen (AID 1346987); settings: KB-8-5-11 (P-gp overexpressing) viability, CellTiter-Glo, 72 h; series mostly up to 44.5 µM; further: nearly all actives have a fitted effect of over 65% in size
Summary of the method: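 Luminescence from CellTiter-Glo, read 5 min after addition, quantified survival of KB-8-5-11 (P-gp-overexpressing) cells exposed to compounds for 72 h. AC50 was derived from concentration-response curves.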
Potency means the concentration at half of the fitted maximal effect.

| Compound | Potency |
| --- | --- |
| CCCN1CCN(c2ccc(C(=O)NC3(C(=O)NCC#N)CCCCC3)cc2)CC1 | inactive |
| COc1cc(Br)c(S(=O)(=O)Nc2ccc(C(F)(F)F)c(O[C@@H]3CCN(C)C3)c2)cc1OC | inactive |
| CCN1CCN(Cc2ccc(NC(=O)Nc3ccc(Oc4cc(NC)ncn4)cc3)cc2C(F)(F)F)CC1 | inactive |
| CC1=CC(=O)CC2C1(O)CCC(C)C21CC(c2ccoc2)OC1=O (stereo not drawn) | inactive |
| C/C=C/C=C/C=C/C(=O)OC1C=C(C=O)C(O)(C(=O)O)C2(C)CCCC(C)(C)C12 (stereo not drawn) | inactive |
| CC1=CC(=O)CC(C)(CO)C1(O)/C=C/C(C)O[C@@H]1O[C@H](CO)[C@@H](O)[C@H](O)[C@H]1O (stereo partly drawn) | inactive |
| O=C(O[C@H]1[C@@H]2C[C@@H]3OC[C@](O)([C@@H]1Cl)[C@H]2C(O[C@@H]1O[C@H](CO)[C@@H](O)[C@H](O)[C@H]1O)O3)c1ccc(O)c(O)c1 (stereo partly drawn) | inactive |
| CC[C@@H](N)CNc1ccnc(-c2cc(-c3cnn(C)c3)ccc2O)n1 | 5.17 µM (active) |
